The entries come from a sample that favours hits as a whole.
LmPK inhibitor = qHTS Assay for Inhibitors of Leishmania Mexicana Pyruvate Kinase (LmPK); Q27686; purified LmPK, Kinase-Glo ATP luminescence, 1 h; Potency, µM (series often up to 57.5 µM), for inactives: top-dose activity change, negative = inhibition, hits mostly inhibitors; actives 0.37% (n = 290,000); AID 1721, 2009; further: potency means the concentration at half of the fitted maximal effect; on the % scale 0 is the no-effect control and ±100 the full control effect
Target sequence (Q27686 whole entry, looked up): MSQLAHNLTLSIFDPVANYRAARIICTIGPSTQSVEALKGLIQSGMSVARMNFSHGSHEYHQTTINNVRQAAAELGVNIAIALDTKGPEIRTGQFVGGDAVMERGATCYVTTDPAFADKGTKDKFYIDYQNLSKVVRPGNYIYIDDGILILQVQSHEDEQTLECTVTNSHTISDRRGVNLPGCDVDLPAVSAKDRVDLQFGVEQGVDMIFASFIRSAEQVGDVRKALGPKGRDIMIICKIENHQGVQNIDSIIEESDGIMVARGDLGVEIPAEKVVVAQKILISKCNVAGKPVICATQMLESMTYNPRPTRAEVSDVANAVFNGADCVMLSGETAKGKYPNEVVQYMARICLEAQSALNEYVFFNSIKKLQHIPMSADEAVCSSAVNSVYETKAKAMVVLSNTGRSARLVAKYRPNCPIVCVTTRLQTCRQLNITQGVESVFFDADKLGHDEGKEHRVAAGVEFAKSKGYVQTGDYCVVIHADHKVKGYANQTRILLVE
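Kinase-Glo luminescence read after 1 h RT reaction of 0.1 nM LmPK with 0.5 mM PEP and 0.1 mM ADP. Activity scaled between uninhibited and enzyme-free controls.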
Tb PYK inh = qHTS of Trypanosoma Brucei Inhibitors | pyruvate kinase (Trypanosoma brucei), Q57TT1 | TbPYK enzyme, Kinase-Glo Plus ATP luminescence, 45 min | AID 624173, 2012 | actives 0.12% (n = 410,000) | Potency, µM (highest dose often 76.8 µM), without a hit: at the top dose activity, negative = inhibition, most hits filed as inhibitors; further: potency means the concentration at half of the fitted maximal effect; on the % scale 0 is the no-effect control and ±100 the full control effect; nearly all actives have a fitted effect of over 50% in size
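Assay buffer: 50 mM TEA pH 7.2, 100 mM KCl, 10 mM MgCl2, 0.05% BSA, 0.01% Tween-20. Pyruvate kinase from T. brucei plus substrate met compound, then ADP (130 uM final). Luminescence was read post 45 min RT.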
Cycloheximide cs = Cycloheximide Counterscreen for Small Molecule Inhibitors of Shiga Toxin. cell reporter, cycloheximide protein synthesis inhibition counterscreen. max response, %. actives 12% (n = 300,000); in the data active means max response mostly above about 13%, no sharp cut-off; inactive means mostly below about 14%; further: read at 38.3 µM for the half of the compounds with a filed dose; 0% is about no effect
Shiga inhibitor = A qHTS for Small Molecule Inhibitors of Shiga Toxin | inhibition, % at 38.7 µM | Vero cells, Shiga toxin protein synthesis inhibition reporter | AID 2315, 2010 | actives 9.2% (n = 290,000); in the data active means inhibition mostly above about 28%, no sharp cut-off; inactive means mostly below about 43%; further: 0% is about no effect
FBPA Giardia inh = qHTS Assay for Inhibitors of Fructose-1,6-bisphosphate Aldolase from Giardia Lamblia | purified Giardia FBPA | actives 0.71% (n = 290,000) | Potency, µM (top dose mostly 59.6 µM), for inactives: at the top dose activity, negative = inhibition, hits mostly inhibitors | AID 2451, 2010; further: potency means the concentration at half of the fitted maximal effect; on the % scale 0 is the no-effect control and ±100 the full control effect; nearly all actives have a fitted effect of over 55% in size
Target sequence (A8B2U2 whole entry, looked up): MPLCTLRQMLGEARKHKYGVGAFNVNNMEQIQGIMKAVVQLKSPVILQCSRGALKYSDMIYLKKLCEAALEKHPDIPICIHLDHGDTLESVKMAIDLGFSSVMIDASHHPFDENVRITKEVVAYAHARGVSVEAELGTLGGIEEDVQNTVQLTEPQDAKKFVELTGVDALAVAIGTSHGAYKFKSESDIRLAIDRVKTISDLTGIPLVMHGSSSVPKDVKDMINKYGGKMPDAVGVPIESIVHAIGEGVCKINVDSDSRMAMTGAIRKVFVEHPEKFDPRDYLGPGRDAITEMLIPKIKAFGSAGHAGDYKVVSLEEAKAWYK
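40 nM FBPA preincubated 10 min at RT with compound (up to 57.5 uM final), then substrate plus GAPDH/TPI/NAD/arsenate coupling and diaphorase/resazurin added. Fluorescence read after 20 min at RT, 525/598 nm.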
RE007 growth inh = qHTS Assay for Inhibitors of the HIV-1 protein Vpr | S. pombe RE007 Vpr strain, BacTiter-Glo ATP luminescence, 24 h | Potency, µM (series often up to 92.2 µM), for the others: at the highest dose activity change, negative = less growth, actives largely listed as inhibitors | actives 0.21% (n = 360,000) | AID 651644, 2012; active means well fitted falling curve with a large enough effect; inconclusive means small, poorly fitted or top-dose-only effect; inactive means no such curve, though single readings can be large or run the other way; further: potency means the concentration at half of the fitted maximal effect; on the % scale 0 is the no-effect control and ±100 the full control effect; nearly all actives have a fitted effect of over 50% in size
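Fission yeast strain RE007, carrying one chromosomally integrated HIV-1 vpr copy, was seeded at OD 0.01 in PMG+AL medium with 23 nL pinned compound. After 24 h at 30 °C and 99% humidity, viability was read by BacTiter-Glo luminescence.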
Active calls of the source: *; ? = inconclusive; · = no result given; [ ] = another dose, or the depositor's remark. Unless noted, the call rests on the fitted dose curve; in most records, active means well fitted curve in the direction sought with a large enough effect; inconclusive means small, poorly fitted or top-dose-only effect, or another doubt; inactive means no such curve, though single readings can be large; an effect the other way counts as inactive or inconclusive.

SMILES | LmPK inhibitor | Tb PYK inh | Cycloheximide cs | Shiga inhibitor | FBPA Giardia inh | RE007 growth inh
O=C(NCC1CCCO1)c1sc(=S)n2c1[nH]c(=O)c1ccc(C(=O)N3CCCCC3)cc12 (centres undefined) | 20µM* | ? | -0.4 | -21.1 | -4.8% | -6.9%
Cc1cc(C)n(C(=O)c2cc3c(s2)CCCC3)n1 | -6.2% | 2.4% | 18.6 | 88.9* | -0.6% | -17.8%
CC1CN(C(=O)CSc2nnc(-c3ccc(Cl)cc3)n2C)CC(C)O1 (centres undefined) | -6.7% | 4.9% | 20.1* | 54.7 | 5.7% | 7.5%
Cc1nc(-c2ccccn2)sc1C(=O)Nc1ccc(F)cc1 | 5.2% | -3.0% | 18.6* | 4.7 | -1.5% | 2.4%
COc1ccc(NC(=O)CN2C(=O)COc3ccc(S(=O)(=O)Nc4ccccc4)cc32)cc1OC | · | -5.6% | · | · | · | ·
CC(=O)c1nn(-c2ccc(OC(F)(F)F)cc2)nc1Nc1ccc(Cl)cc1 | · | -1.6% | · | · | · | ·
Cc1cc(C(=O)CSc2nnnn2C)c(C)n1Cc1ccco1 | 1.8% | 2.6% | 70.6* | 87.2* | -6.3% | 1.1%
ClC1(CNc2ccccc2)CCN(Cc2ccccc2)CC1 | · | -2.8% | · | · | · | -6.1%
Cc1cc(NC(=O)c2ccc(S(=O)(=O)N(C)C)cc2)no1 | 0.1% | -5.4% | 10.3 | 16.8 | 5.1% | 4.6%
Cc1ccc(S(=O)(=O)N2CCCCC2)cc1 | 0.2% | -4.5% | 12.1 | -1.5 | -8.8% | 24.6%
COc1cccc(C=NNc2nnc(NN=Cc3cccc(OC)c3OC)c3ccccc23)c1OC | · | -8.7% | · | · | · | -9.9%
c1ccc2nc3ccccc3nc2c1 | -2.9% | 0.9% | 7.1 | 44.5 | 0.3% | -25.2%
Nc1c(-c2ccccc2)cnn1-c1ccccc1 | ? | -12.1% | 43.7* | 86.8* | 1.2% | -12.1%
O=C(Cc1ccc(Br)cc1)Nc1ccc2[nH]ncc2c1 | 1.5% | 1.6% | -0.9 | · | -3.5% | -10.9%
Cc1ccc(C(=O)O)cc1NC(=S)NCCc1ccccc1 | 1.2% | 10.3% | -1.9 | 2.2 | ? | -12.1%
C/C(=N/NC(=O)c1ccc(Br)o1)c1ccncc1 | 1.0% | -2.0% | 74.1* | 60.3* | -1.3% | 10.6%
Cc1cc(C)c2nc(C)cc(Nc3cccc(C(=O)O)c3)c2c1 | · | -0.7% | · | · | · | ·
Cc1cc(C(=O)CSc2nc3ccc(Cl)cc3[nH]2)c(C)n1Cc1ccco1 | · | -12.3% | · | · | · | 23.2%
N#CC(C(=O)Nc1ccccc1)=C1Nc2ccccc2N1 | 4.3% | -2.1% | 30.4 | 74.6* | -14.7% | -17.7%
c1ccc2c(c1)ccc1nnc(SCc3ccc4c(c3)OCCO4)n12 | 5.0% | -4.8% | 42.5* | 42.2* | -3.8% | 0.5%
CCOC(=O)c1c(S(=O)(=O)N(C)C2CCCCC2)c(C)n(C)c1C | -5.0% | 4.9% | -5.5 | 4.1 | -6.0% | -4.3%
CCOC(=O)c1cnc(Nc2nc3ccccc3o2)nc1C | 14.1µM* | ? | 35.8* | 67.7* | -1.0% | -8.9%
CC(=O)Nc1ccc(NC(=O)CSc2nccn2Cc2ccco2)cc1 | 0.5% | 9.3% | 16.9* | 59.5* | · | -8.1%
O=C(CSc1nnc(CNC(=O)c2cccs2)o1)Nc1ccccc1C(F)(F)F | -10.1% | 0.4% | -1.8 | 1.1 | · | 2.9%
COc1cccc(NC(=O)CCN2C(=O)c3ccccc3S2(=O)=O)c1 | -5.7% | 4.0% | 14.5* | 32.7 | 2.5% | -5.8%
SMILES | LmPK inhibitor | Tb PYK inh | Cycloheximide cs | Shiga inhibitor | FBPA Giardia inh | RE007 growth inh
CC(/C=N/NC(=O)Cc1cccs1)=C\c1ccco1 | 5.8% | · | 41.1* | 36.8 | -28.7% | -10.8%[3.69 µM]
Cc1ccc(-c2csc(NC(=O)CCNC(=O)c3ccco3)n2)cc1 | 1.0% | -0.5% | 20.2* | 43.4* | -0.8% | 11.6%
COC(=O)c1ccc(OCC2c3cc(OC)c(OC)cc3CCN2C(=O)Cc2ccc(OC)cc2)cc1 (centres undefined) | · | 1.2% | · | · | · | ·
O=C(c1ccccc1)C1C(c2ccccc2)C1[N+](=O)[O-] (centres undefined) | 7.2% | 2.9% | -1.7 | 19.6 | 0.7% | 11.1%
Cc1cc2ncn(CCOc3ccccc3)c2cc1C | -4.4% | 10.5% | 50.8* | 102.0* | 0.2% | -17.1%
Cc1cc(/C(N)=N/OC(=O)c2ccccc2Cl)no1 | 22.4µM* | ? | 21.1* | 37.9* | 0.3% | -16.2%
CCOC(=O)c1nc(Nc2ccc(C(=O)OC(C)C)cc2)c2ccccc2n1 | · | -8.1% | · | · | · | ·
CC(NC(=O)CCCn1c(=O)c2cccn2c2cccnc21)c1ccccc1 (centres undefined) | · | 3.2% | · | · | · | ·
Cc1cc(NS(=O)(=O)c2ccc(Nc3nc(-c4ccc(O)cc4)cs3)cc2)no1 | 3.1% | -14.1% | -1.3 | -7.2 | 13.1% | 15.5%
Cc1nc(-c2ccccc2)cs1 | 5.7% | -12.1% | 1.9 | -16.1 | 1.5% | 14.4%
COc1ccc(OC)c(NC(=O)c2c(N3CCCC3=O)c3cc(OC)ccc3n2C)c1 | · | 0.7% | · | · | · | ·
COc1ccc(OC(=O)c2ccncc2)cc1 | -6.0% | -16.7% | 5.8 | -14.5 | 7.3% | -9.6%
O=C(COc1cccc(NC(=O)c2ccco2)c1)c1ccc(F)cc1 | 1.6% | -2.6% | 14.6* | 24.9* | 2.2% | ?
COc1cc(OC)cc(C(=O)Oc2ccc(/C=N/Nc3nc4ccccc4s3)cc2OC)c1 | -1.6% | -22.6% | 48.3* | 123.9* | -12.5% | -2.0%
Cc1cc(C)cc(OCC(=O)OCC(=O)NC2CC2)c1 | · | 4.5% | · | · | · | 13.6%
CCOc1cc(CNc2ccc3c(c2)OCCO3)cc(Br)c1OCC(N)=O | 5.4% | -12.6% | 20.4* | 28.8 | -3.7% | -3.7%
C/C(=N\OCc1cccc(C(=O)O)c1)c1ccc(Cl)cc1 | -18.0% | -4.5% | 78.0* | 124.8* | 26.2% | ?
NNC(=O)C=C1CCN(c2ncc(C(F)(F)F)cc2Cl)CC1 | 0.2% | -1.8% | 18.3* | 6.6 | -4.7% | -8.8%
COCCCNC(=O)c1cccn2c(=O)c3cc4ccccc4cc3nc12 | 1.7% | -1.3% | 69.1* | 83.9* | ? | 16.4%
Cc1cccn2c(=O)c(C(=O)NC(C)c3ccccc3)c(O)nc12 (centres undefined) | · | -0.1% | · | · | · | ·
Cc1ccc(-c2csc(NC(=O)c3ccc(F)cc3)c2C(=O)O)cc1 | 0.1% | -1.0% | 40.4* | 94.2* | 1.4% | 5.3%
CCNC(=S)NNC(=O)c1cc(-c2cccc(OC)c2)nc2ccccc12 | -29.2% | -6.1% | 71.0* | 42.6 | 27.7% | -8.4%
COCCn1cnc2cc(C)c(C)cc21 | -1.1% | 2.4% | -1.4 | -9.3 | -1.1% | 16.0%

Compound activity (PubChem)
